The list is not random: actives were taken first. Their share in the collection is about 9.5%.
ALDH1A1 inh = ALDH1A1 (human) enzyme inhibition. Purified ALDH1A1, NADH fluorescence, propionaldehyde substrate. Potency, µM (highest dose often 75.3 µM), inactives show at the highest dose activity, negative = inhibition, usual class: inhibitors. actives 7.3% (n = 220,000). AID 1030; active = well fitted inhibition curve with a large enough effect, not every such curve was filed as active; inconclusive = small, poorly fitted or top-dose-only effect, or another doubt; inactive = no such curve, though single readings can be large or run the other way;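 also: plate controls were no enzyme wells and a reference inhibitor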
Tau fibril FP = tau fibrillization inhibition (FP); P10636; K18 P301L tau heparin fibrillization, Alexa594 FP, 6 h; Potency, µM (highest dose often 57.7 µM), without a hit: top-dose activity, negative = inhibition, hits mostly inhibitors; actives 0.39% (n = 280,000); also: nearly all actives have a fitted effect of over 55% in size
Target sequence (P10636 561-689 P618L limits assumed): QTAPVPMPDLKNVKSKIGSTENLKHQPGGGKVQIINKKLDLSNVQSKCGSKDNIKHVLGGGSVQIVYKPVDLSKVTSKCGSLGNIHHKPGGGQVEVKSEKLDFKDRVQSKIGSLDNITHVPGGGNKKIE
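Recombinant K18 P301L […], labeled with Alexa 594 at 0.24 uM over 15 uM unlabeled; heparin inducer 20 uM final; 37 C, 6 hr; FP endpoint.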
HPGD block = HPGD (human) dehydrogenase inhibition; P15428; purified HPGD, NADH fluorescence kinetic, PGE2 substrate; Potency, µM, for inactives: at the top dose activity change, negative = inhibition, most hits filed as inhibitors; actives 4.3% (n = 150,000); active = well fitted inhibition curve with a large enough effect, not every such curve was filed as active; inconclusive = small, poorly fitted or top-dose-only effect, or another doubt; inactive = no such curve, though single readings can be large or run the other way
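20 nM HPGD preincubated 15 min at room temperature with compound in 50 mM Tris-HCl pH 8, 0.01% Tween 20. Started with 1 mM NAD+ and 30 uM prostaglandin E2; NADH fluorescence (360/450 nm) read 5 times over 30-s intervals, last minus first.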
Tau fluor cs = counter-screen for tau fibril formation inhibitors; tau K18 P301L Alexa594 fluorescence, heparin fibrillization; Potency, µM (highest dose often 57.7 µM), for inactives: top-dose activity change, negative = decrease; actives 0.93% (n = 280,000); also: nearly all actives have a fitted effect of over 55% in size
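Human K18 P301L tau (15 uM unlabeled plus 0.24 uM Alexa 594-labeled, final) in 100 mM sodium acetate pH 7 was mixed with compound and 20 uM heparin and incubated 6 hr at 37 C.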
Tau ThT inhib = tau fibrillization inhibition (ThT binding). P10636. recombinant tau K18 P301L (four-repeat tau fragment), heparin-induced fibrillization, ThT fluorescence. Potency, µM (doses to about 57.4 µM), without a hit: at the highest dose activity, negative = inhibition, actives largely listed as inhibitors. actives 2.1% (n = 270,000); also: nearly all actives have a fitted effect of over 55% in size
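Tau K18 P301L fragment (15 uM unlabeled plus 0.24 uM Alexa 594-labeled) in 100 mM sodium acetate pH 7 with compound, fibrillization induced by 20 uM heparin for 6 hr at 37 C. Thioflavin T (30 uM) added, fluorescence read after 1 hr (ex 450, em 510 nm).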
NPSR antagonist = blocks cAMP signaling of the human neuropeptide S receptor; Q6W5P4; CHO-NPSR cells, cAMP TR-FRET, antagonist mode; Potency, µM (titrated, usually from 38.3 µM), without a hit: at the highest dose activity change, negative = inhibition, actives largely listed as inhibitors; actives 1% (n = 220,000); also: nearly all actives have a fitted effect of over 50% in size
Target sequence (Q6W5P4 whole entry, looked up): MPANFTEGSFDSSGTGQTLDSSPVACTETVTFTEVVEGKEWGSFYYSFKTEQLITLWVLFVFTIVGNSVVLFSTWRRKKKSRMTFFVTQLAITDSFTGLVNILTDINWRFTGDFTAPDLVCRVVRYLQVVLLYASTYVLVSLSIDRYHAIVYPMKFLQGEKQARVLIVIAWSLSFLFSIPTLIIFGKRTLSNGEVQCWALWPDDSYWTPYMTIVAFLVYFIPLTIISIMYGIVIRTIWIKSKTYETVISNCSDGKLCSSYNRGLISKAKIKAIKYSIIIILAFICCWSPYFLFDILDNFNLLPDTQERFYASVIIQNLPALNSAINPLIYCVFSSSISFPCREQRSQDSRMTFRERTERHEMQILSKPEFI
* = called active by the depositor; u = inconclusive; x = not tested or not shown; [ ] = remark or other dose. Unless noted, calls follow the shape of the dose curve; as a rule, active = well fitted curve in the direction sought with a large enough effect; inconclusive = small, poorly fitted or top-dose-only effect, or another doubt; inactive = no such curve, though single readings can be large; an effect the other way counts as inactive or inconclusive. Unless noted, % is scaled to controls: 0 for no effect and ±100 for the full control effect; potency is read from the fitted curve at half-maximal effect.

SMILES	ALDH1A1 inh	Tau fibril FP	HPGD block	Tau fluor cs	Tau ThT inhib	NPSR antagonist
Cc1ccc(C(=O)N2NC(c3ccccc3F)C3C(=O)N(c4cccc(C)c4)C(=O)C32)cc1 (stereo not given)	2.51µM*	6.0%	-27.8%	-9.1%	-3.9%	13.8%
Cc1ccc(C2/C(=C(/O)c3ccccc3)C(=O)C(=O)N2CCN2CCOCC2)o1 (stereo not given)	u	-1.5%	-2.5%	-1.6%	-20.1%	-11.8%[46.1 µM]
COc1ccc(Cl)cc1-n1c(C)cc(C(=O)O)c1C	u	-3.6%	12.6µM*	-5.1%	-6.8%	-1.6%[46.1 µM]
OCCN(CC(O)Cn1ccc2ccccc21)CC(O)Cn1ccc2ccccc21 (stereo not given)	28.2µM*	-1.7%	-3.7%	u	-14.6%	-16.3%[46.1 µM]
CCOc1cccc(C(=O)NC(=S)Nc2cccnc2)c1	u	3.3%	-12.2%	-11.3%	-12.2%	-2.0%
CCN(CC)CCOc1ccc(/C(=C(/Cl)c2ccccc2)c2ccccc2)cc1	-7.0%	15.0%	x	-6.3%	u	10µM*
CN(C)c1ccc(NC(=O)c2cccc(C(=O)Nc3ccc(N(C)C)cc3)n2)cc1	8.91µM*	6.3%	-17.2%	u	15.8µM*	-7.0%
CC(C)(C)C(=O)NC(=S)NCCc1ccccc1	28.2µM*	-3.1%	-9.5%	-16.4%	-11.1%	-14.5%[46.1 µM]
COc1ccc2c(c1)CCN1C2CCN2C(=O)CCC21 (stereo not given)	x	-0.7%	x	4.5%	-6.5%	-10.0%
Cc1ccccc1N=Nc1c(C)[nH]n(C(N)=S)c1=O	20µM*	8.4%	-23.7%	-18.1%	14.1µM*	-17.3%
CC1CN(C)C(c2ccccc2)C(C)C12NC(=O)NC2=O (stereo not given)	7.08µM*	-1.3%	-13.2%	-9.3%	-5.6%	-4.6%[46.1 µM]
CC1(C)CC(=O)c2c(-c3cccs3)n[nH]c2C1	u	7.5%	u	-7.5%	-4.4%	-8.8%[46.1 µM]
O=C(NCCN1C(=O)S/C(=C\c2ccc(F)cc2)C1=O)c1cccc(S(=O)(=O)N2CCOCC2)c1	-8.3%	3.2%	-13.8%	-7.4%	0.4%	1.9%
CCC(=O)N1c2ccc(S(=O)(=O)CCC(=O)NCc3ccc(OC)cc3)cc2CC1C (stereo not given)	x	-14.2%	x	-15.4%	-5.8%	x
Cc1ccc(C(C)n2cc(C(=O)NCc3cccnc3)nn2)cc1 (stereo not given)	11.2µM*	3.4%	-4.7%	-1.7%	-6.9%	u
Cc1cc(Cl)ccc1NC(=S)Nc1cccnc1	-7.8%	-10.2%	1.8%	-14.2%	-13.2%	-8.9%[46.1 µM]
CCOc1ccc(C(=O)NCC(=O)OCc2cc(C(C)=O)ccc2OC)cc1	3.55µM*	11.9%	-6.2%	4.6%	-14.6%	3.8%
Nc1c(N=Nc2ccccc2F)c(=O)[nH]n1-c1ccccc1	-6.0%	-2.5%	-0.7%	u	u	-26.9%[46.1 µM]
Cc1ccc(/C=[N+](\[O-])c2ccc(N(C)C)cc2)c2nsnc12	1.12µM*	31.6µM*	x	u	6.31µM*	u
CCOC(=O)C1C(=O)CC(C)(O)C(C(=O)OCC)C1c1cccc(OC)c1 (stereo not given)	-0.2%	1.7%	-9.1%	0.0%	-2.2%	20.3%[46.1 µM]
COc1cccc(CNC(=O)C(Cc2ccccc2)NS(=O)(=O)c2ccc3c(c2)CCN3C(C)=O)c1 (stereo not given)	x	5.0%	x	-13.4%	-1.6%	x
COc1ccc(NS(=O)(=O)c2ccc3nc(COc4cccc5ccccc45)[nH]c3c2)cc1	22.4µM*	22.4µM*	35.5µM*	10µM*[quencher]	-10.6%	-22.7%
COC(=O)/C(C#N)=C/c1c(-c2ccccc2)nc2n1CCS2	1.41µM*	0.4%	x	-1.9%	-9.7%	9.3%
N[C@@H](Cc1ccc(O)cc1)c1nnc([C@H](CC(=O)O)NC(=O)C2CCNCC2)o1	8.8%	u	x	-5.9%	-13.3%	-27.8%
Cc1ccc(S(=O)(=O)N(C)Cc2ccc(C(=O)N/N=C3\CCCC(=O)C3)cc2)cc1	u	12.2%	-17.5%	-10.0%	-15.6%	7.4%

High-throughput results (PubChem BioAssay)
